High-throughput results from PubChem BioAssay.
G9a block: G9a (human) methyltransferase inhibition; Potency, µM (highest dose often 102 µM), for inactives: at the highest dose activity, negative = inhibition, hits mostly inhibitors; 8.8% of 350,000 active; Q96KQ7; G9a H3K9 monomethylation, AlphaScreen, 2 h; further: on the % scale 0 is the no-effect control and ±100 the full control effect; nearly all actives have a fitted effect of over 75% in size
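G9a (20 nM) preincubated 15 min RT with compounds, then 500 nM biotinylated H3K9 peptide and 20 uM SAM added; 2 h RT reaction. Monomethyl-H3K9 product detected by AlphaScreen with anti-H3K9me1 antibody, streptavidin donor and anti-rabbit IgG acceptor beads.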
BAZ2B block: inhibitors of human BAZ2B bromodomain; Q9UIF8; AlphaScreen BAZ2B-H3K14Ac peptide displacement; Potency, µM (top dose mostly 114 µM), without a hit: at the top dose activity change, negative = inhibition, usual class: inhibitors; 4.4% of 360,000 active; AID 504333; further: on the % scale 0 is the no-effect control and ±100 the full control effect; nearly all actives have a fitted effect of over 60% in size
Target sequence (Q9UIF8 whole entry, looked up): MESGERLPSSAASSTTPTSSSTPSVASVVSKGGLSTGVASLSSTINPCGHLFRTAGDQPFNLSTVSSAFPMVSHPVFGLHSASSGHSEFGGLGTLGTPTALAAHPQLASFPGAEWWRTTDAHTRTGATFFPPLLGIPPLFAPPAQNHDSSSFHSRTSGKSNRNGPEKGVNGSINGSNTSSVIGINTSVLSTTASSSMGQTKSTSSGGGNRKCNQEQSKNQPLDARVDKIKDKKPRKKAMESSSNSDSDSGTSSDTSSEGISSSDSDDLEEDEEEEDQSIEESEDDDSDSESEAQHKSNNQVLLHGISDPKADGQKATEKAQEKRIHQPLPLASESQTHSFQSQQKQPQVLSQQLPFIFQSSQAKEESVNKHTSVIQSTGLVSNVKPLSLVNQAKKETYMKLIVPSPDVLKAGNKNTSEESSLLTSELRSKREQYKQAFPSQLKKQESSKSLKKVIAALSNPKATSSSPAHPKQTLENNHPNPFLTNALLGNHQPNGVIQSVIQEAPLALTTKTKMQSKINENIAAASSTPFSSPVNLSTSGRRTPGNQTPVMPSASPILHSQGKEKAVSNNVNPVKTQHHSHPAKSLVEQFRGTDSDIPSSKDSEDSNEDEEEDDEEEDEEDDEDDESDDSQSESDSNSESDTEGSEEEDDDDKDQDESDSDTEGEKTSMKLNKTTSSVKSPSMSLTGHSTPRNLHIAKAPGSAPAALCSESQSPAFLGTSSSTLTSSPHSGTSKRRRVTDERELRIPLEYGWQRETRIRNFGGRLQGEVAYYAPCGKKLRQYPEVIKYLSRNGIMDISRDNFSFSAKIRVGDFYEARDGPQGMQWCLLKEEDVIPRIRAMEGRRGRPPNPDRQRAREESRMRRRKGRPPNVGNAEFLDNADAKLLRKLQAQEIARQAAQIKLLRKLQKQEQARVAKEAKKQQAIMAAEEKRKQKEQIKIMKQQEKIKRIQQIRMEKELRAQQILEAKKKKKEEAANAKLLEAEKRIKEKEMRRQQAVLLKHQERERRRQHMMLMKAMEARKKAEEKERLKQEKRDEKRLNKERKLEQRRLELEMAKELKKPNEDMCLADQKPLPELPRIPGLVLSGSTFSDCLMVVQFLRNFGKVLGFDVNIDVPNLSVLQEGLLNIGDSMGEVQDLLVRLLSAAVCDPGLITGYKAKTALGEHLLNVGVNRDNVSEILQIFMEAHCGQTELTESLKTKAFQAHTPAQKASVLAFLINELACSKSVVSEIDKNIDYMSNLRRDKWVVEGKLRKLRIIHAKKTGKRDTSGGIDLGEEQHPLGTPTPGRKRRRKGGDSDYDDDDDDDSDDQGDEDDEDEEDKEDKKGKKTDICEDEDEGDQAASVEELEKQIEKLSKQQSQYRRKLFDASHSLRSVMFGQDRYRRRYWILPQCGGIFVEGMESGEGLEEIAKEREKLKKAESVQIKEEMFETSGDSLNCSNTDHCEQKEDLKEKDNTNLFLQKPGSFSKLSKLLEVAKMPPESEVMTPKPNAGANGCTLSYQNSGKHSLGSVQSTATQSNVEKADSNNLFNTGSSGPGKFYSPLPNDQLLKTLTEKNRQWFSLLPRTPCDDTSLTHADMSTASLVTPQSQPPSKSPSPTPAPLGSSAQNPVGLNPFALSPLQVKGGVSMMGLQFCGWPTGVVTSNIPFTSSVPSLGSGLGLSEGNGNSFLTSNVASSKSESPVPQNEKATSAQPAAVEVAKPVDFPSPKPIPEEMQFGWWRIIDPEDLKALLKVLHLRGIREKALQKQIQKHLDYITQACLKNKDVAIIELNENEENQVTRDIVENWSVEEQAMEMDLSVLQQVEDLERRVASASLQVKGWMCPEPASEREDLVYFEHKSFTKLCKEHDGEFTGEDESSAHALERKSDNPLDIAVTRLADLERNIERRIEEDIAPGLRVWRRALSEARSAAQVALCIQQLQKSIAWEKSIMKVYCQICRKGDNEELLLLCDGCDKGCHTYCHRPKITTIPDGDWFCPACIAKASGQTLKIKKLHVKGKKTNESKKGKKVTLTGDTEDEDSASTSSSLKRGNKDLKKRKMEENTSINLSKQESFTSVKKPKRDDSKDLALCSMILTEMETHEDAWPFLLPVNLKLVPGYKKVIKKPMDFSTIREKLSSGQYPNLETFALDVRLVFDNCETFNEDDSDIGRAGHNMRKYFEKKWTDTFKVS
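BAZ2B 50 nM plus b-H3(5-23)K14Ac 50 nM, PBS pH 7.4/0.01% Tween-20, 30 min RT; compound added (max 110 uM), 30 min RT; streptavidin donor/Ni-chelate acceptor beads 10 ug/mL final, 20 min dark; AlphaScreen read.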
12-LOX inh: ALOX12 (human) lipoxygenase inhibition; P18054; purified 12hLO, xylenol orange hydroperoxide absorbance; Potency, µM (doses to about 108 µM), for inactives: at the top dose activity change, negative = inhibition, hits mostly inhibitors; 1.1% of 580,000 active; AID 1671190; further: on the % scale 0 is the no-effect control and ±100 the full control effect
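Purified human 12hLO at 150 nM in 25 mM Hepes, 0.01% Triton X-100, pH 7.0, preincubated 15 min at room temperature with compound. Reaction started with 40 uM arachidonic acid, 30 min at room temperature. Hydroperoxide measured by Fe-xylenol orange, 573/405 nm absorbance ratio.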
JMJD2A Tudor inh: inhibitors of human JMJD2A Tudor domain | 4.4% of 390,000 active | AlphaScreen JMJD2A-Tudor / H3K4me3 peptide binding | O75164 | Potency, µM (titrated, usually from 114 µM), for inactives: at the highest dose activity change, negative = inhibition, actives largely listed as inhibitors | AID 504339; further: on the % scale 0 is the no-effect control and ±100 the full control effect; nearly all actives have a fitted effect of over 50% in size
Sfp inh: blocks B. subtilis Sfp PPTase activity. AID 1490. 3.5% of 310,000 active. Potency, µM, inactives show largest response in the series, negative = inhibition, usual class: inhibitors. Biochemical Sfp PPTase activity, qHTS. Q9F4F7;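 further: the enzyme is Sfp with the accession as filed and its product quenches rhodamine fluorescence; 0% = enzyme reaction without inhibitor and -100% = no enzyme wells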
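With Hepes-Na pH 7.6 buffer containing 10 mM MgCl2, Sfp (15 nM) modified BHQ-2-YbbR (12.5 uM) using rhodamine-CoA (5 uM). Two reads 30 minutes apart at 525/598 nm yielded each well's rate.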
HP1b chromo inh: blocks HP1-beta chromodomain binding to methylated histone tails; P83916; AlphaScreen HP1-beta / biotin-H3K9me3 peptide binding; Potency, µM (series often up to 114 µM), inactives show at the highest dose activity change, negative = inhibition, hits mostly inhibitors; 0.56% of 390,000 active; further: nearly all actives have a fitted effect of over 70% in size
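HP1-beta protein (50 nM final) preincubated 30 min at room temperature with biotinylated H3(1-18)K9me3 peptide (50 nM) in PBS pH 7.4, 0.01% Tween-20, then compound added for 30 min. AlphaScreen streptavidin donor/nickel chelate acceptor beads (10 ug/mL final), 30 min dark, luminescence read.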
An asterisk follows results filed as active; [ ] = dose if it differs, or a comment. The list is not random: actives were taken first. Their share in the collection is about 8.7%. The call rests on the fitted dose curve; in most records, active means well fitted curve in the direction sought with a large enough effect; inconclusive means small, poorly fitted or top-dose-only effect, or another doubt; inactive means no such curve, though single readings can be large; an effect the other way counts as inactive or inconclusive. Potency means the concentration at half of the fitted maximal effect.

For COc1ccc(-c2csc(NC(=O)C3CC(=O)N(Cc4ccccc4)C3)n2)cc1OC (configuration not stated) the results were G9a block 50µM*, BAZ2B block inconclusive, 12-LOX inh inconclusive, JMJD2A Tudor inh inconclusive, Sfp inh 2% and HP1b chromo inh -24%.
For CCN1CCN(C(=O)COCc2cc(-c3ccc4c(c3)OCO4)on2)CC1 the results were G9a block inconclusive, BAZ2B block -16%, 12-LOX inh -12%, JMJD2A Tudor inh -17%, Sfp inh 4% and HP1b chromo inh 20%.
Cn1c(CSCc2ccc(Cl)cc2)n[nH]c1=S was read as G9a block 10µM*, BAZ2B block -22%, 12-LOX inh inconclusive, JMJD2A Tudor inh inconclusive, Sfp inh 13% and HP1b chromo inh 6%.
Screening C/C(=C\c1ccccc1)CN1CCN(c2ccccc2F)CC1 returned G9a block inconclusive, BAZ2B block -38%, 12-LOX inh inconclusive, JMJD2A Tudor inh 5µM*, Sfp inh inconclusive and HP1b chromo inh inconclusive.
For COc1cccc(NC(=O)CCC(=O)N2Cc3ccccc3Oc3ncccc32)c1 the results were G9a block -11%[59 µM], BAZ2B block 8%[57.1 µM], 12-LOX inh -9%, JMJD2A Tudor inh -13% and HP1b chromo inh 32%.
For COCCCN1C(=O)C(=O)/C(=C(/O)c2ccc(OC(C)C)cc2)C1c1ccncc1 (configuration not stated) the results were G9a block 45µM*, BAZ2B block inconclusive, 12-LOX inh inconclusive, JMJD2A Tudor inh -21%, Sfp inh 14% and HP1b chromo inh 29%.
`Fc1ccccc1-c1nc(NCCCN2CCOCC2)c2ccccc2n1` gave G9a block -11%, BAZ2B block 1%, 12-LOX inh -13%, JMJD2A Tudor inh -3%, Sfp inh 15% and HP1b chromo inh 23%.
Screening Cc1ccc(S(=O)(=O)Nc2nc3n(n2)C(c2ccc(Cl)cc2)C=C(c2ccccc2)N3)cc1 (configuration not stated) returned G9a block -36%[59 µM], BAZ2B block -30%, 12-LOX inh inconclusive, JMJD2A Tudor inh -5% and HP1b chromo inh 38%.
CCCCn1nc(C(=O)Nc2ccc3oc(C)nc3c2)c2ccccc2c1=O was read as 12-LOX inh 0%.
COc1ccc(C2C(C#N)=C(N)Oc3cc4c(cc32)OCO4)cc1 (configuration not stated) was read as G9a block inconclusive, BAZ2B block -32%, 12-LOX inh 13µM*, JMJD2A Tudor inh inconclusive, Sfp inh 2% and HP1b chromo inh -7%.
For O=C(C1CCC1)N1CCCC(n2cc(-c3nc(-c4ccccc4)no3)nn2)C1 (configuration not stated) the results were 12-LOX inh 20%.
`COc1ccc(/C=N/NC(=O)CNC(=O)COc2ccccc2)cc1` gave G9a block 6%[59 µM], BAZ2B block 9%, 12-LOX inh 0%, JMJD2A Tudor inh -6%, Sfp inh 3% and HP1b chromo inh 6%.
CCOc1ccc2c(c1)[N+](C)(C)C(C)(C)C=C2C was read as G9a block inconclusive, BAZ2B block -16%, 12-LOX inh inconclusive, JMJD2A Tudor inh 18µM*, Sfp inh 13% and HP1b chromo inh 3%.
Screening CCOc1ccc(N2CC(C(=O)Nc3ccc(OC)c(S(=O)(=O)N4CCCCC4)c3)CC2=O)cc1 (configuration not stated) returned G9a block 79µM*, BAZ2B block -36%, 12-LOX inh -11%, JMJD2A Tudor inh -30%, Sfp inh 7% and HP1b chromo inh 0%.
CCCOc1ccc(C(=O)c2nc3c(n2O)CCCCC3)cc1 was read as G9a block -20%[12.7 µM], BAZ2B block -5%, 12-LOX inh -15%, JMJD2A Tudor inh inconclusive, Sfp inh -7% and HP1b chromo inh 10%.
Screening COc1ccc(/C=C/c2nc3ccccc3o2)c(OC)c1OC returned 12-LOX inh 6%.
Screening COc1cccc(OCc2ccc(C(=O)O)o2)c1 returned 12-LOX inh -11%.
`COc1ccccc1NC(=S)NNC(=S)Nc1ccc(OC(F)F)cc1` gave G9a block 1µM*, BAZ2B block -38%, 12-LOX inh inconclusive, JMJD2A Tudor inh 79µM*, Sfp inh -27% and HP1b chromo inh inconclusive.
`Fc1ccc(Br)cc1C1C=C(c2cccnc2)Nc2ncnn21` (configuration not stated) gave G9a block 45µM*, BAZ2B block -7%, JMJD2A Tudor inh inconclusive, Sfp inh 9% and HP1b chromo inh 43%.
For C=CCn1c(=N)n(CC(=O)c2ccc(Cl)cc2)c2ccccc21 the results were G9a block -4%, BAZ2B block 2%, 12-LOX inh 0%, JMJD2A Tudor inh 0%, Sfp inh -9% and HP1b chromo inh 44%.
`COC(=O)C1=C(C)N=C2SC=C(CC(=O)NCc3ccccc3)N2C1c1ccccc1OC` (configuration not stated) gave 12-LOX inh -5%.
CNCC(=O)N[C@H]1CCN2C(=O)c3cc(-c4cc(Cl)ccc4OC)ccc3NC(=O)[C@@H]2C1 was read as 12-LOX inh -4%.
`O=C(O)[C@H](Cc1ccccc1)NC(=O)N1CCC(Cc2ccccc2)CC1` gave G9a block 14µM*, BAZ2B block -15%, 12-LOX inh inconclusive, JMJD2A Tudor inh -3%, Sfp inh 17% and HP1b chromo inh 1%[57 µM].
`Cc1cc(C)c(OCCCCN(C)Cc2ccccc2)c(C)c1` gave G9a block 1.3µM*, BAZ2B block inconclusive, 12-LOX inh inconclusive, JMJD2A Tudor inh 7.1µM*, Sfp inh inconclusive and HP1b chromo inh inconclusive.
Screening CCn1cc(S(=O)(=O)N2CCn3c(nn(CC4CC4)c3=O)C2)cn1 returned 12-LOX inh 1%.
Nc1nc(-c2ccccc2)[nH]c(=O)c1N=O was read as G9a block inconclusive, BAZ2B block 79µM*, 12-LOX inh inconclusive, JMJD2A Tudor inh -22%, Sfp inh inconclusive and HP1b chromo inh 8%.
COc1ccc(S(=O)(=O)N2C[C@@H](F)C[C@H]2C(=O)N2CCOCC2)cc1OC was read as 12-LOX inh 15%.
COc1cc(/C=C/c2cccc[n+]2C)ccc1OCC(=O)Nc1cccc(Cl)c1 was read as G9a block 50µM*, BAZ2B block inconclusive, 12-LOX inh inconclusive, JMJD2A Tudor inh -6%, Sfp inh -17% and HP1b chromo inh -10%.
Cc1ccc(NC(=O)CCn2c(=S)oc3ccccc32)cc1 was read as G9a block -25%, BAZ2B block -15%, 12-LOX inh 1%, JMJD2A Tudor inh -3%, Sfp inh 4% and HP1b chromo inh 55%.
`O=C1C(=O)N(CCN2CCOCC2)C(c2ccc([N+](=O)[O-])cc2)/C1=C(/O)c1ccc2c(c1)OCO2` (configuration not stated) gave BAZ2B block -11%, 12-LOX inh inconclusive, JMJD2A Tudor inh 25µM*, Sfp inh -10% and HP1b chromo inh 21%.
